Experimental findings from the supplement of paper PMC9446081 are described below.

The whole screen tested about 39,000 compounds, of which about 220 (0.56%) showed activity. Shown is part of a subset that was picked to be rich in actives.
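Further: Wild-type cells incubated without shaking, value is the mean of two biological replicates.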

The subject of the assay is Escherichia coli K-12 BW25113. Briefly: relative growth (OD600 normalised to plate interquartile mean) (fraction); higher = less growth inhibition, active = 0.2 or less. The following applies: 50 µM; LB; incubation time: overnight (16-24 h).
As for `COc1ccc(S(=O)(=O)Nc2cccc3c2O[C@@H](CN(C)C(=O)NC(C)C)[C@H](C)CN([C@H](C)CO)C3=O)cc1`, the relative growth was 0.978 (inactive). The figure for `CC(C)(C)c1ccc(NC(=O)N[C@H]2CCCc3ccccc32)cc1` is 1.03 (inactive); for `CN(C)CCCNC(=O)C[C@@H]1CC[C@@H]2[C@H](COc3ccc(NS(C)(=O)=O)cc3C(=O)N2C)O1` it is 1 (inactive); for `C[C@H]1CN([C@@H](C)CO)C(=O)c2cccc(NS(=O)(=O)c3ccccc3)c2O[C@H]1CN(C)S(C)(=O)=O` it is 0.967 (inactive). For `CCC(C)C1NC(=O)C(CCNCS(=O)(=O)[O-])NC(=O)C(NC(=O)C(CCNCS(=O)(=O)[O-])NC(=O)C(NC(=O)C(CCNCS(=O)(=O)[O-])NC(=O)CCCCC(C)C)C(C)O)CCNC(=O)C(C(C)O)NC(=O)C(CCNCS(=O)(=O)[O-])NC(=O)C(CCNCS(=O)(=O)[O-])NC(=O)C(C(C)CC)NC1=O.[Na+].[Na+].[Na+].[Na+].[Na+]` (stereo not given), the relative growth was 0.0529 (active). As for `C[C@@H]1CN([C@@H](C)CO)C(=O)c2cc(Br)cnc2O[C@H]1CN(C)C(=O)c1ccc2c(c1)OCO2`, the relative growth was 0.994 (inactive). For `COCC#Cc1ccc2c(c1)O[C@@H](CN(C)S(=O)(=O)c1ccc(C)cc1)[C@@H](C)CN([C@H](C)CO)S2(=O)=O`, the relative growth was 1.02 (inactive). Take `CC1(C)S[C@@H]2[C@H](NC(=O)[C@H](N)c3ccccc3)C(=O)N2[C@H]1C(=O)OCOC(=O)[C@@H]1N2C(=O)C[C@H]2S(=O)(=O)C1(C)C`: the relative growth is 0.107 (active). Consider `Cc1ccc(S(=O)(=O)Nc2ccc3c(c2)C(=O)N([C@H](C)CO)C[C@H](C)[C@@H](CN(C)C(=O)C2CCCCC2)OCCCC[C@H](C)O3)cc1`, for which the relative growth is 0.998 (inactive). To `Cc1c(-c2ccccc2)n(C[C@@H](O)CN)c2ccccc12` belongs 0.892 (inactive); to `Nc1nc(/C(=N/O)C(=O)N[C@@H]2C(=O)N3C(C(=O)O)=C(/C=C4\CCN([C@@H]5CCNC5)C4=O)CS[C@H]23)ns1`, 0.0367 (active); to `O=C1OC(CN2CCOCC2)CN1N=Cc1ccc([N+](=O)[O-])o1` (stereo not given), 0.575 (inactive). As for `C[C@@H]1CCCCO[C@@H](CN(C)C(=O)Nc2ccc3c(c2)OCO3)[C@@H](C)CN([C@@H](C)CO)C(=O)c2cc(NS(=O)(=O)c3ccccc3)ccc2O1`, the relative growth was 1.01 (inactive). Take `C[C@H]1CN([C@@H](C)CO)S(=O)(=O)c2ccc(-c3cncnc3)cc2O[C@@H]1CN(C)C(=O)NC1CCCC1`: the relative growth is 1 (inactive). As for `O=C1CN(N=Cc2ccc([N+](=O)[O-])o2)C(=O)N1`, the relative growth is 0.0462 (active). To `Cc1noc(C)c1S(=O)(=O)Nc1ccc2c(c1)C(=O)N([C@@H](C)CO)C[C@@H](C)[C@@H](CN(C)S(=O)(=O)c1cccs1)O2` belongs 1.01 (inactive). As for `C[C@@H]1CN([C@@H](C)CO)C(=O)Cc2cc(NC(=O)C3CCCCC3)ccc2O[C@H]1CN(C)C(=O)Nc1cccc2ccccc12`, the relative growth was 1.01 (inactive). On to `Cc1noc(C)c1S(=O)(=O)Nc1ccc2c(c1)CC(=O)N([C@H](C)CO)C[C@@H](C)[C@H](CN(C)C(=O)NC(C)C)O2`, for which the relative growth was 1.03 (inactive). In the case of `O=C(N/N=C/c1ccc(CO)o1)c1ccccn1`, the relative growth was 1 (inactive).

`Cc1noc(C)c1NC(=O)N(C)C[C@@H]1Oc2c(NC(=O)Nc3ccc(C(F)(F)F)cc3)cccc2C(=O)N([C@@H](C)CO)C[C@@H]1C`: the relative growth was 0.943 (inactive). `CC(C)(O/N=C(\C(=O)N[C@@H]1C(=O)N2C(C(=O)O)=C(C[N+]3(CCNC(=O)c4ccc(O)c(O)c4Cl)CCCC3)CS[C@H]12)c1csc(N)n1)C(=O)O`: the relative growth was 0.0469 (active).

Turning to `C[C@@H]1CN([C@@H](C)CO)C(=O)c2cc(NS(=O)(=O)c3ccc(F)cc3)ccc2O[C@@H](C)CCCCO[C@@H]1CN(C)C(=O)Nc1ccc2c(c1)OCO2`, the relative growth is 1.01 (inactive). To `Cc1cc(C2CCCCC2)n(O)c(=O)c1.NCCO` belongs 0.0534 (active). `CCOC(=O)CCn1cc(F)c(=O)[nH]c1=O`: the relative growth was 0.986 (inactive). Regarding `C[C@@H]1CCCCO[C@H](CN(C)Cc2ccccc2)[C@H](C)CN([C@@H](C)CO)C(=O)c2cc(NS(=O)(=O)c3cccs3)ccc2O1`, the relative growth is 0.975 (inactive).

With `C[C@H](CO)N1C[C@H](C)[C@H](CN(C)Cc2ccc3c(c2)OCO3)OCCCC[C@H](C)Oc2ccc(NS(=O)(=O)c3ccc(F)cc3)cc2C1=O`, the relative growth was 0.995 (inactive). Turning to `CN(C)CCOC(c1ccccc1)c1ccccc1.Cl`, the relative growth was 1.12 (inactive). Regarding `Clc1nc(-c2ccccn2)nc2scc(-c3ccccc3)c12`, the relative growth was 0.979 (inactive). As to `C[C@H]1CN([C@@H](C)CO)C(=O)c2cc(NC(=O)CCCCCC(=O)Nc3ccccc3N)ccc2O[C@H]1CN(C)CC1CCCCC1`, the relative growth was 0.97 (inactive).

Consider `O=C(NO)c1cn(CC(=O)N2CCC3(CC2)C(=O)NCN3c2ccccc2)nn1`, for which the relative growth was 0.94 (inactive). Regarding `C[C@@H]1CCCCO[C@H](CN(C)C(=O)Nc2ccc(C(F)(F)F)cc2)[C@@H](C)CN([C@@H](C)CO)C(=O)c2cc(NC(=O)c3ccncc3)ccc2O1`, the relative growth was 0.979 (inactive). As to `C=C1c2cccc(O)c2C(=O)C2=C(O)[C@]3(O)C(O)=C(C(N)=O)C(=O)[C@@H](N(C)C)[C@@H]3[C@@H](O)[C@H]12`, the relative growth was 0.225 (inactive). As for `NCC1CCN(Cc2ccccc2)CC1`, the relative growth is 1.02 (inactive). As to `O=c1[nH]c(=O)n([C@H]2C[C@H](O)[C@@H](CO)O2)cc1CO`, the relative growth is 1.04 (inactive). Consider `CON=C(C(=O)NC1C(=O)N2C(C(=O)[O-])=C(COC(C)=O)CSC12)c1csc(N)n1.[Na+]` (stereo not given), for which the relative growth is 0.0428 (active). Turning to `C(=C\c1ccccc1)/CSc1ncnc2c1oc1ccccc12`, the relative growth was 1.02 (inactive).

Turning to `N[C@@H]1CN(c2c(F)cc3c(=O)c(C(=O)O)cn([C@@H]4C[C@@H]4F)c3c2Cl)CC12CC2`, the relative growth was 0.0347 (active). As for `Nc1ccccc1OCc1ccccc1`, the relative growth was 0.955 (inactive).

On to `CCCC[P+](CCCC)(CCCC)Cc1ccc(NC(=O)[C@H](Cc2ccc3ccccc3c2)N/C(=N/C2CCCCC2)NC2CCCCC2)cc1`, for which the relative growth was 0.0326 (active). The figure for `COc1cc(N)ccn1` is 1.07 (inactive). Consider `O=C(C[C@H]1C[C@H]2c3cc(NS(=O)(=O)c4ccc(F)cc4)ccc3O[C@H]2[C@H](CO)O1)NCc1ccccn1`, for which the relative growth is 0.998 (inactive).

Take `COc1c(N2CC3CCCNC3C2)c(F)cc2c(=O)c(C(=O)O)cn(C3CC3)c12.Cl` (stereo not given): the relative growth was 0.0459 (active).

With `CCN1CCN(C(=O)N[C@@H](C(=O)N[C@@H]2C(=O)N3[C@@H]2SC(C)(C)[C@@H]3C(=O)O)c2ccccc2)C(=O)C1=O`, the relative growth is 0.606 (inactive). On to `C[C@H](CO)N1C[C@H](C)[C@H](CN(C)S(=O)(=O)c2ccccc2F)Oc2ncc(C#Cc3ccccc3F)cc2C1=O`, for which the relative growth is 0.997 (inactive).

On to `C[C@@H]1CN([C@H](C)CO)C(=O)Cc2cc(NC(=O)Cn3cnnn3)ccc2O[C@H]1CN(C)Cc1ccncc1`, for which the relative growth is 0.971 (inactive). Take `O=c1[nH]c(=O)n(C2CC(O)C(CO)O2)cc1F` (stereo not given): the relative growth is 0.0526 (active). With `C=C1c2cccc(O)c2C(=O)[C@@H]2C(=O)[C@]3(O)C(=O)[C@@H](C(N)=O)C(=O)[C@@H](N(C)C)[C@@H]3[C@@H](O)[C@H]12`, the relative growth is 0.0752 (active). To `Cc1ccc(S(=O)(=O)Nc2ccc3c(c2)C(=O)N([C@@H](C)CO)C[C@@H](C)[C@H](CN(C)C(=O)Cc2ccccc2)OCCCC[C@@H](C)O3)cc1` belongs 1.01 (inactive). Take `COc1ccc(S(=O)(=O)Nc2ccc3c(c2)C(=O)N([C@H](C)CO)C[C@@H](C)[C@@H](CN(C)C(=O)Nc2c(C)noc2C)O3)cc1`: the relative growth is 1 (inactive). Consider `CC(C)NC(=O)N(C)C[C@@H]1Oc2c(NS(=O)(=O)c3ccc(Cl)cc3)cccc2C(=O)N([C@@H](C)CO)C[C@@H]1C`, for which the relative growth is 1.09 (inactive).

Turning to `C=C(CC[C@@H](C)[C@H]1CC[C@@]2(C)C3=C(C[C@H](O)[C@]12C)[C@@]1(C)CC[C@@H](OC(=O)CC(=O)O)C(C)(C)[C@@H]1CC3)[C@@H](C)C(=O)O`, the relative growth is 0.89 (inactive). Take `COc1ccc(CN(C)C[C@H]2Oc3ccc(NC(=O)Nc4ccc(C(F)(F)F)cc4)cc3CC(=O)N([C@@H](C)CO)C[C@H]2C)cc1`: the relative growth was 0.99 (inactive). Turning to `NS(=O)(=O)c1cc(-c2nn[nH]n2)c(NCc2cccs2)cc1Cl`, the relative growth was 0.965 (inactive). Regarding `C[C@H]1CN([C@@H](C)CO)C(=O)c2cccc(NS(C)(=O)=O)c2O[C@@H]1CN(C)Cc1ccc(C(F)(F)F)cc1`, the relative growth was 1.01 (inactive).

As to `Cc1cn([C@H]2C[C@H](F)[C@@H](CO)O2)c(=O)[nH]c1=O`, the relative growth is 0.276 (inactive). On to `CC(=O)NCC1CN(c2ccc(N3CCOCC3)c(F)c2)C(=O)O1` (stereo not given), for which the relative growth was 0.701 (inactive).

In the case of `C[C@@H]1CN([C@H](C)CO)S(=O)(=O)c2ccc(-c3cccc(C#N)c3)cc2O[C@@H]1CN(C)C(=O)c1ccncc1`, the relative growth was 1 (inactive).

In the case of `CCCCCCCCCCCCCCCC[N+](C)(C)C`, the relative growth is 0.0755 (active).

With `C[C@@H]1CN([C@@H](C)CO)C(=O)c2cc(NC(=O)Nc3ccc(C(F)(F)F)cc3)ccc2O[C@H]1CN(C)C(=O)Nc1cccc2ccccc12`, the relative growth is 1.01 (inactive).

Regarding `COc1ccccc1S(=O)(=O)N(C)C[C@H]1OCc2cn(nn2)CCCC(=O)N([C@@H](C)CO)C[C@H]1C`, the relative growth is 1.05 (inactive). The figure for `Nc1cc[nH]c(=O)n1` is 0.997 (inactive); for `COc1ccc(S(=O)(=O)Nc2ccc3c(c2)CC(=O)N([C@H](C)CO)C[C@H](C)[C@H](CN(C)C(=O)Nc2c(C)noc2C)O3)cc1` it is 1.02 (inactive). As for `O=C(Oc1ccc(Cl)cc1)c1sc2ccccc2c1Cl`, the relative growth was 1.05 (inactive).

As to `CCCN(C)C[C@@H]1OCCCC[C@@H](C)Oc2ccc(NC(=O)Nc3ccccc3)cc2C(=O)N([C@H](C)CO)C[C@@H]1C`, the relative growth was 1.01 (inactive).

`COc1ccc(S(=O)(=O)Nc2cccc3c2O[C@@H](CN(C)S(=O)(=O)c2ccc(OC)cc2)[C@H](C)CN([C@@H](C)CO)C3=O)cc1`: the relative growth was 1.01 (inactive).
